In PubChem BioAssay (NCI):
This is part of a sample that, as a whole, favours compounds with a hit. Of some 83,000 tested, about 20% had one in any assay.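 A percent growth of 40 corresponds to 60% growth inhibition; 0 means no net growth; -100 means all cells died. Active threshold: below 10.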 A number with no mark means an inactive call. Calls of active or inactive are those of the source.

What follows are molecules tested on 786-0 renal (assay: NCI-60 one-dose screen, 48 h (100 = growth as untreated, 0 = no growth, -100 = all killed)). Settings: 10 µM unless noted.

Compound | growth
C=C1C(=O)O[C@H]2[C@H]1CC/C(COC(=O)NCCc1c[nH]c3ccccc13)=C\CC[C@@]1(C)O[C@@H]21 | -50.3% (active)
C/C(=N\Nc1cc(C)c2ccccc2n1)c1ccccn1 | -63.9% (active)
COC(=O)CNc1nc(N(C)O)nc(N(C)O)n1 | 25.9%
Cc1ccc(-c2nc([P+](c3ccccc3)(c3ccccc3)c3ccccc3)c(N3C[C@H]4C[C@H](C3)c3cccc(=O)n3C4)o2)cc1 | 97.1%
COC(=O)[C@]12CC[C@@H](C)[C@H](C)[C@@H]1C1=CC[C@@H]3[C@@]4(C)CC(=O)[C@H](OC(=O)c5ccco5)[C@@]5(C)COC(=C45)C[C@@]3(C)[C@]1(C)CC2 | 6.39% (active)
COc1ccc(/C=C/C(=O)NCC(C)O)cc1 (stereo not drawn) | 100%
Cc1nn(-c2ccc(Cl)cc2)c(=O)n1CCn1cnc2ccccc21 | 87.4%
CN1CCN(CCOc2ccc(-c3cnc4c(-c5ccccc5F)cnn4c3)cc2)CC1 | -73.5% (active)
O=C(NO)c1ccc(Cn2c(=O)n(-c3ccccc3)c(=O)c3ccccc32)cc1 | 71%
COc1cccc2c1C(=O)c1c(O)c3c(c(O)c1C2=O)C[C@@](O)(C(=O)CO)C[C@@H]3OC1C[C@H](N)[C@H](O)[C@H](C)O1 (stereo partly drawn) | 6.46% (active)
CCC(CC)C(=O)OC(C)COc1ccc(C(C)(C)C)cc1 (stereo not drawn) | 97.4%
Nc1ccc(Cl)cn1 | 106%
CN1CCN(CCOc2ccc(-c3cnc4c(-c5cccc(F)c5)cnn4c3)cc2)CC1 | 57%
CCCC1CCCCN1C(=O)OCC(C)C (stereo not drawn) | 106%
O=S(=O)(NCCNc1cc(-c2cn(-c3ccccc3)nc2-c2cccc(O)c2)ccn1)c1cccc(F)c1 | 16.8%
Cc1cccc(C)c1NC(=O)CSC(=S)N1CCCCC1 | 92.6%
O=C(/C=C/c1cccc(O)c1)c1ccccc1O | 103%
O=C(NO)c1ccc(Cn2c(=O)n(CCc3ccc(O)cc3)c(=O)c3ccccc32)cc1 | 83.4%
COc1ccc(O)c(-c2cc(-c3ccc(Cl)cc3)c(C#N)c(=O)[nH]2)c1 | 68.3%

Compound | growth
CCC(=O)c1c(C)[nH]c(C)c1C | 99.2%
COc1cc(-c2cc3ncccc3c3nc(OCCN(C)C)c4cccnc4c23)cc(OC)c1OC | -88.5% (active)
O=C(/C=C/c1cccc2ccccc12)Nc1ncc(Cc2ccccc2)s1 | 34.3%
CC(C)/C=C/CC[C@](C)(O)[C@H]1CC[C@]2(C)[C@@H]1CC[C@@H]1[C@@]3(C)C/C(=C/c4cccc(C(F)(F)F)c4)C(=O)C(C)(C)[C@@H]3CC[C@]12C | 101%
O=C(NCN1C(=O)c2cccc3cccc(c23)C1=O)N1CCC(Cc2ccccc2)CC1 | 102%
COc1cnc2c(c1)C(=O)c1c-2n(CCCNCCN2CCOCC2)c(=O)c2cc([N+](=O)[O-])ccc12 | -53.6% (active)
CCCCCCCC(=O)SCC/C=C/[C@@H]1CC(=O)NCc2cccc(n2)CN(Cc2ccc3ccccc3c2)CC(=O)N[C@@H](C(C)C)C(=O)O1 | 72.1%
Fc1ccc2nc(-c3cc(-c4ccc5c(c4)OCO5)n[nH]3)[nH]c2c1 | 56.8%
Cn1cc(-c2nc(-c3cn(C)c4ncccc34)cs2)c2cc(F)ccc21 | 45.9%
NCCn1cc(-c2nc(-c3c[nH]c4ncccc34)cs2)c2ccccc21 | 89.8%
COc1ccc(-c2cc(-c3c(C)oc4cc5occc5c(OC)c4c3=O)nc(N)c2C#N)cc1OC | 83.1%
CN(C)c1ccc(N)c2ccccc12 | 87.1%
CN(C)CCCCC(C(=O)CBr)(c1ccccc1)c1ccccc1 | 5.16% (active)
O=C1Nc2ccccc2/C1=C/c1cn(CCCn2c3ccccc3c(=O)c3ccccc32)c2ccccc12 | 82.9%
C=C(C)[C@@H]1CC[C@]2(C=NCCCNCCCCNCCCN)CC[C@]3(C)[C@H](CC[C@@H]4[C@@]5(C)CCCNC(C)(C)[C@@H]5CC[C@]43C)[C@@H]12 | 107%
CCCCn1c(-c2ccc(O)cc2)cn2c3c(=O)[nH]c(=O)n(C)c3nc12 | 88.8%
Cc1nn(-c2ccc(Br)cc2)c2nc3[nH]c(=O)[nH]c(=O)c3nc12 | 100%
Cc1cc2nc3c4cc(N)ccc4n(CCN(C)C)c3nc2cc1C | 26.2%
COc1ccc(-c2nc3c(c(C)nn3-c3ccc(F)cc3)c(=O)[nH]2)cc1 | 11%
